# Test results as given in PubChem BioAssay (NCI).
# The panel holds about 83,000 compounds, 20% with a hit somewhere; the sample as a whole holds those more often.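 Percent growth is the endpoint: 0 to 100 indicates growth inhibition (40 means 60% inhibition), 0 means no net growth, and negative values indicate cell death.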 Values without a mark were called inactive. The source made the active and inactive calls. The calls were made as follows: active = growth percent below 10; inactive = the rest.
# Assays:
# Experiment in all cases: NCI-60 one-dose screen, 48 h (100 = growth as untreated, 0 = no growth, -100 = all killed)
# Details in all cases: 10 µM unless noted
# [1] = test system: NCI-H23 lung
# [2] = test system: NCI-H226 lung
# [3] = test system: NCI-H322M lung
# [4] = test system: HOP-62 NSCLC
# [5] = test system: NCI-H460 lung
# [6] = test system: HOP-92 NSCLC
# [7] = test system: NCI-H522 lung
# [8] = test system: A549/ATCC NSCLC
# [9] = test system: 786-0 renal
# [10] = test system: COLO 205 colon
# [11] = test system: DU-145 prostate
# [12] = test system: K-562 leukemia
# [13] = test system: MALME-3M melanoma
# [14] = test system: MDA-MB-231 breast
# [15] = test system: RXF 393 renal
# [16] = test system: SF-268 CNS
# [17] = test system: SF-295 CNS
# [18] = test system: SF-539 CNS
# [19] = test system: UACC-257 melanoma
# [20] = test system: M14 melanoma
Compound,growth [1],growth [2],growth [3],growth [4],growth [5],growth [6],growth [7],growth [8],growth [9],growth [10],growth [11],growth [12],growth [13],growth [14],growth [15],growth [16],growth [17],growth [18],growth [19],growth [20]
Cc1nn(-c2ccc(F)cc2)c2ncnc(Nc3ccc(NC(=O)Nc4ccc(Cl)c(C(F)(F)F)c4)cc3)c12,22.4%,58%,67.5%,45%,10.9%,-8.33% (active),12.1%,50.7%,40.7%,4.15% (active),41.8%,15.3%,34%,71.6%,19.4%,66%,6.74% (active),48.2%,26.8%,
Cc1c(/C=C/[N+](=O)[O-])ccc2c1[nH]c1ccccc12,93.3%,54.3%,134%,106%,95.4%,90.6%,94.8%,87.8%,73.2%,82.2%,99.3%,91.6%,135%,106%,62.6%,108%,103%,94.2%,90%,
O=C1Nc2c(ccc(Cl)c2Cl)/C1=C\c1ccc(C(F)(F)F)cc1,68.8%,59.1%,75.5%,87.3%,89.7%,57.8%,76.4%,84.1%,90.7%,100%,97.3%,32.8%,96.5%,81.9%,77.4%,91.6%,77.2%,88.1%,97.5%,
COc1ccc(NC2=C(Sc3nc(C)cc(C)n3)C(=O)N(Cc3ccccc3)C2=O)cc1Cl,84.5% [30 µM],79.9% [30 µM],111% [30 µM],96.3% [30 µM],60.7% [30 µM],26.9% [30 µM],85.7% [30 µM],74.3% [30 µM],80.4% [30 µM],110% [30 µM],113% [30 µM],69.7% [30 µM],95.4% [30 µM],85.4% [30 µM],50.8% [30 µM],57.8% [30 µM],39.6% [30 µM],101% [30 µM],43.9% [30 µM],95.9% [30 µM]
Cc1cc(C)nc(SC2=C(Nc3cccc(Cl)c3C)C(=O)N(Cc3ccccc3)C2=O)n1,58.9% [30 µM],69.2% [30 µM],63.5% [30 µM],73% [30 µM],44% [30 µM],14.4% [30 µM],51.3% [30 µM],27.3% [30 µM],61.8% [30 µM],70.3% [30 µM],70.7% [30 µM],45.4% [30 µM],58% [30 µM],51.6% [30 µM],43.3% [30 µM],72% [30 µM],-5.72% [30 µM] (active),50.5% [30 µM],72.3% [30 µM],63.1% [30 µM]
Nc1ccc(-c2cc3c(Nc4ccc(Oc5cccc(C(F)(F)F)c5)c(Cl)c4)ncnc3s2)cc1,69.6%,69%,61.9%,90.2%,69.5%,87.8%,53.6%,51.4%,73.9%,91.3%,72.5%,24.9%,91.8%,95.1%,35.7%,66.1%,77.2%,74.5%,77%,
COc1cccc(Nc2nc(SC)nc(-c3cccc([N+](=O)[O-])c3)c2C#N)c1,78.3%,19.3%,74%,27%,41.7%,62.9%,72.1%,28%,36.4%,82.1%,81.4%,85.4%,72.7%,65.8%,68.2%,88%,62.6%,81.4%,88.5%,83.4%
CCn1c(O)c(/C=N/NC(=O)C(C)c2ccc(CC(C)C)cc2)sc1=S (stereo not given),39.2%,31.1%,37.6%,22.9%,7.24% (active),39.9%,-11.6% (active),21.8%,17.8%,15.3%,22.1%,9.15% (active),64.3%,35.4%,9.92% (active),32.9%,15.8%,-13.5% (active),51.9%,
